Screening data as filed in PubChem BioAssay.
DAX1 StAR inh = blocks DAX1 repression of SF-1 activated StAR promoter; HEK293T StAR-luciferase reporter, SF-1/DAX-1 repression relief; inhibition, % at 6.8 µM; hit rate 1.1% among 370,000; AID 652010;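 active = inhibition above the mean over all tested compounds plus 3 SD, cut at about 3.6% in these data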;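 note: 0% = DAX-1 cells with DMSO and 100% = cells lacking DAX-1 with DMSO; higher inhibition means more luminescence from relief of DAX-1 repression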
hgDAF12 agonist = agonists of H. glycines DAF-12 nuclear receptor | HEK293 GAL4-hgDAF12 UAS-luciferase reporter, agonist luminescence; normalized to butyrate control | hit rate 1.8% among 370,000 | activation, % at 6.8 µM;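 active = activation above a cutoff set at the mean of all screened compounds plus 3 SD, cut at about 10% in these data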;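 note: 0% = DMSO wells and 100% = sodium butyrate wells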
SMARCA2 activ = increases SMARCA2 function in MMTV reporter cells; hit rate 1% among 370,000; activation, % at 9.1 µM; MG213 cells, MMTV-luciferase reporter, dexamethasone, overnight; in the data active = activation above about 7.8%;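 note: 0% = vehicle wells and 100% = reference activator wells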
hcDAF12 agonist = H. contortus DAF-12 activation, primary screen; activation, % at 6.8 µM; AID 652067; hit rate 1.4% among 370,000; HEK293 hcDAF-12 lit1-tk-luc reporter, luminescence; 0% DMSO, 100% Δ7-dafachronic acid;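 active = activation above the mean of all tested compounds plus 3 SD, cut at about 5.5% in these data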;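 note: 100% = response to 3 µM Δ7-dafachronic acid high control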
ssDAF-12 act = S. stercoralis DAF-12 activation, primary screen. HEK293 ssDAF-12/GRIP1 lit1-tk-luc reporter, luminescence; % of 3 µM dafachronic acid response. activation, % at 6.8 µM. hit rate 1% among 370,000. AID 652126;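 active = activation above the mean over all tested compounds plus 3 SD, cut at about 0.9% in these data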;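 note: 0% = DMSO-only wells and 100% = 3 µM delta7-dafachronic acid wells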
SMARCA2 act conf = confirmation of SMARCA2 (BRM) function activators. shares compounds with SMARCA2 activ. MG213 cells, MMTV-luciferase with dexamethasone, luminescence, overnight; MG213 cells expressing E1A, Rb sequestered; DMSO wells 0%, reference activator 100%. activation, % at 9.1 µM. hit rate 30% among 3,500;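 active = activation above its plate's cutoff, the mean activation of tested wells plus 3 SD, cut at about 7.9% in these data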
GAL4-VP16 Luc = GAL4-VP16 reporter activation counter-screen; shares compounds with SMARCA2 activ; HEK293 GAL4-VP16 pG5luc reporter, luciferase luminescence; scaled: DMSO wells 0%, SAHA wells 100%; activation, % at 9.1 µM; hit rate 41% among 3,500;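 active = activation above the solvent-only control well mean plus 3 SD, averaged across control plates, cut at about 5.2% in these data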
The depositor's hits bear a star; · = not tested or not shown. This is a sample that favours compounds with a hit; in the whole collection about 4.2% have one here.

SMILES | DAX1 StAR inh | hgDAF12 agonist | SMARCA2 activ | hcDAF12 agonist | ssDAF-12 act | SMARCA2 act conf | GAL4-VP16 Luc
CC1(C)C=C2C(N(CC3CC3)C(=N)N2C(=O)OCc2ccccc2)n2c(=O)n(-c3ccccc3)c(=O)n21 (stereo unspecified) | · | -1 | · | 1 | -1 | · | ·
O=c1[nH]c(-c2cccnc2)nc2ccccc12 | 0 | -1 | -2 | 0 | -1 | · | ·
O=c1oc(-c2ccc(Br)o2)nc2ccccc12 | 0 | 2 | 14* | 2 | -1 | 7 | 3
NC(=O)c1cccc(-c2coc3c(C(=O)NCc4ccccc4)cccc23)c1 | -1 | -1 | 0 | -2 | -2 | · | ·
COc1ccc(OCC(O)CN2CCC(CN3C(=O)c4cccc5cccc(c45)C3=O)CC2)cc1 (stereo unspecified) | -1 | 0 | 11* | -3 | -2 | 2 | 2
CCCCNC(=O)c1cc(-c2ccc3c(c2)OCO3)on1 | 1 | 2 | 3 | 3 | 0 | · | ·
COC1OC(COCc2ccccc2)C2OC(C)(C)OC2C1O (stereo unspecified) | 1 | -2 | 1 | 0 | -1 | · | ·
Oc1ccc(Br)cc1-c1cc(-c2ccc(Cl)cc2)n[nH]1 | 0 | 6 | 2 | 4 | 0 | · | ·
CCOc1ccc(NC(=O)c2cnsn2)cc1 | 2 | 4 | 8.1* | 3 | 0 | 14* | 5
CCOC(=O)N1CCN(c2c(N3CCC(N4CCCCC4)CC3)c(=O)c2=O)CC1 | 3 | -1 | 8.0* | 0 | -1 | 0 | 2
CC(=O)c1cccc(Nc2cc(C)nc3ccc(C)cc23)c1 | 0 | 0 | 11* | 0 | -1 | 1 | 0
COC(=O)[C@@]12CCCCC3=C1N(CCC3)C(=O)[C@H]2CC(=O)NCCc1ccccc1OC | 0 | 0 | -4 | -2 | 0 | · | ·
COC(=O)[C@]12C[C@H](CC(=O)NCc3ccccc3)C(=O)N(Cc3ccc(Cl)cc3Cl)C1=C[C@H](C(C)(C)C)O[C@@H]2C | -1 | -3 | -5 | -2 | -1 | · | ·
Cc1csc(NC(=O)CSc2ccccc2F)n1 | 1 | 8 | 8.4* | 1 | -1 | 2 | 4
O=C(NCc1nnc2c(C(F)(F)F)cc(Cl)cn12)c1cccnc1 | 0 | -1 | 9.5* | -1 | -1 | -4 | 2
CS(=O)(=O)Nc1cccc(C2=NN(S(C)(=O)=O)C(c3ccc4c(c3)OCO4)C2)c1 (stereo unspecified) | 1 | 8 | 9.1* | 3 | -1 | 6 | 7.1*
COc1ccc(CNS(=O)(=O)/C=C/c2ccc(F)cc2CNC(=O)OC(C)(C)C)cc1 | -2 | -3 | -4 | -2 | -2 | · | ·
COc1ccccc1CN(C)C(=O)c1ccc(S(=O)(=O)NCc2ccco2)cc1 | -1 | 1 | 11* | 0 | -1 | 1 | 3
CCC(C)NC(=O)C1(N2C(=O)c3ccccc3C2=O)CCCC1 (stereo unspecified) | -1 | -1 | 8.8* | 2 | -1 | 1 | 0
Fc1cccc(CSc2ccc(-c3ccco3)nn2)c1 | 0 | 9 | 15* | -1 | 0 | 13* | 5.5*
COc1ccc(NC(=O)N2CCc3ccccc3C2)cc1 | 4 | 6 | 2 | 3 | 0 | · | ·
COC(=O)c1cnn2c3c(c(C)nc12)CCCC3 | 1 | 7 | 11* | 0 | -1 | 7 | 5
O=C(O)CC(Sc1ccc(Cl)cc1)C(=O)Nc1ccccc1 (stereo unspecified) | 0 | 1 | -4 | -2 | -1 | · | ·
Cc1ccc2cc(/C=N/NC(=O)c3ccc(F)cc3)c(Cl)nc2c1 | -1 | -1 | -3 | 1 | -2 | · | ·
CCCOc1cccc(/C=N/NC(=O)c2csc(C)c2C)c1 | 0 | 1 | 13* | -1 | -1 | 2 | 2
SMILES | DAX1 StAR inh | hgDAF12 agonist | SMARCA2 activ | hcDAF12 agonist | ssDAF-12 act | SMARCA2 act conf | GAL4-VP16 Luc
Cc1cn2nc(N)c3ccccc3c2n1 | -1 | 1 | -3 | 3 | -1 | · | ·
S=C(Nc1ccccc1)Nc1ccccn1 | 0 | 2 | 0 | 4 | -1 | · | ·
NC(=O)c1ncn([C@@H]2O[C@H](CNCc3cc(Br)ccc3OCc3ccccc3)[C@@H](O)[C@H]2O)n1 | -1 | 0 | 16* | 1 | -1 | -5 | 0
CN1C(=S)SC2CS(=O)(=O)CC21C (stereo unspecified) | 0 | -1 | 12* | 0 | 0 | -3 | -1
CCCC[C@H]1C2CC(OC(=O)Nc3ccccc3C)C(C2)[C@H]2CCCCN21 (stereo partly specified) | 0 | 6 | -3 | -2 | -1 | · | ·
Nc1[nH]c(C(=O)c2ccccc2)c(-c2cccc3ccccc23)c1C(=O)c1cccs1 | 1 | 3 | 5 | 4 | 0 | · | ·
COc1ccc(-n2c(CN3CCC(C(N)=O)CC3)nc3ccc([N+](=O)[O-])cc3c2=O)c(OC)c1 | -1 | 3 | 8.0* | 2 | -1 | 1 | 1
CCCCCCc1nnc(NC(=O)c2ccco2)s1 | 0 | 4 | 6 | 1 | -1 | · | ·
CC(C(=O)OCC(=O)c1c(N)n(C)c(=O)n(C)c1=O)N1C(=O)c2ccccc2C1=O (stereo unspecified) | 0 | -2 | 10* | 1 | -2 | 7 | 0
Cc1cccc(-c2cccc3c4c([nH]c23)[C@@H]2C[C@H](N(C)C(=O)c3ccco3)[C@H]([C@H](C)O)C(=O)N2CC4)c1 | -1 | 0 | -6 | -3 | -2 | · | ·
C[C@H]1CN([C@@H](C)CO)C(=O)CCCn2cc(nn2)CO[C@@H]1CN(C)C(=O)c1ccc(N2CCN(C)CC2)cc1 | 0 | -1 | 8.2* | 2 | -1 | -1 | -1
COc1ccc2c(c1)CCc1c(C(=O)NCc3cccnc3)noc1-2 | 0 | 0 | 10* | 0 | -1 | 0 | 6.4*
N#Cc1ccsc1NC(=O)CSc1nnc(-c2ccccc2)o1 | 0 | 1 | 19* | 4 | 1 | 1 | 1
COc1ccc(NC(=O)C2C(c3ccc4c(c3)OCO4)=Nc3ccccc3N2C(C)=O)cc1 (stereo unspecified) | 2 | 9 | 9.2* | 6.2* | 1 | 8.0* | 6.4*
Clc1ccc(-n2ncc3c(NCc4ccccn4)ncnc32)cc1 | 0 | 4 | 11* | 0 | -1 | 11* | 6.0*
CCOC(=O)c1cc(-c2ccc(OC)cc2)n[nH]1 | 1 | 3 | 8 | 0 | -1 | · | ·
COc1ccc(-c2cn3cccc(C)c3n2)cc1Br | 2 | 8 | 10* | 3 | 0 | 7 | 14*
